In PubChem BioAssay (EPA / NIEHS) one finds AC50 and outcome data, which are given here for 24 compounds.

Read-out in experiment [1]: Secreted IgG (sIgG), gene 3500
The experiment is described as follows: BSK_BT_sIgG: BioMAP Diversity Plus: BT Assay for Secreted IgG (sIgG) Biomarker Activity (AID 2284226). To be noted: primary human B cells with PBMC. Summed up: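 ELISA quantitation of secreted IgG from human B cells co-cultured with PBMC, sampled 24 h post-dosing. Values fitted relative to DMSO vehicle as baseline, positive fitting direction.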

The nature of experiment [2]: BSK_BT_Bcell_Proliferation: Viability Assessment in the BioMAP Diversity Plus: BT Assay for B cell Proliferation (AID 2284227). To be noted: primary human B cells with PBMC. In outline:
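SRB-based protein staining (0.1% SRB after 10% TCA fixation, 560 nm) quantifies proliferation in human B cells co-cultured with PBMC, 72 h post-dosing, with signal gain scored relative to DMSO negative control.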

Read-out in experiment [3]: Interleukin 6 (IL6), IL6 (gene 3569)
The experiment is described as follows: BSK_BT_xIL6: BioMAP Diversity Plus: BT Assay for Interleukin 6 (IL6) Biomarker Activity (AID 2284228). To be noted: primary human B cells with PBMC. Summed up:
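Readout: secreted IL-6 via Luminex xMAP multiplex, 24 h post-dosing. System: primary human B cells co-cultured with PBMC. Signal change scored relative to DMSO vehicle, positive fitting direction.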

Read-out in experiment [4]: Interleukin 17A (IL17A), IL17A (gene 3605)
The experiment is described as follows: BSK_BT_xIL17A: BioMAP Diversity Plus: BT Assay for Interleukin 17A (IL17A) Biomarker Activity (AID 2284229). To be noted: primary human B cells with PBMC. Summed up:
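Luminex xMAP readout of secreted IL-17A; human B cell + PBMC co-culture; 24 h post-dose; positive-direction fit vs DMSO negative control.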

Read-out in experiment [5]: Vascular cell adhesion molecule 1 (VCAM1), VCAM1 (gene 7412)
The experiment is described as follows: BSK_MyoF_VCAM1: BioMAP Diversity Plus: MyoF Assay for Vascular cell adhesion molecule 1 (VCAM1) Biomarker Activity (AID 2284231). Conditions: primary human lung fibroblasts. In outline:
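MyoF system, lung fibroblasts; 24 h post-dose; VCAM-1 by ELISA; gain-of-signal fit vs DMSO baseline.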

The structures appear in SMILES notation. Activity calls are given as the source filed them. How the source made its calls: active means hit-call score of the fitted dose curve at least 0.9, where 1 is the maximum; inactive means score below 0.9.

Regarding `CCOC(=O)/C=C(C)/C=C/C[C@@H](C)CCCC(C)C`, the AC50 was 20 µM (active) in experiment [1]; 27 µM (active) in experiment [2]; 20.8 µM (active) in experiment [3]; 20 µM (active) in experiment [4]; 29.2 µM (active) in experiment [5].

Take `COC(=O)c1sccc1S(=O)(=O)NC(=O)Nc1nc(C)nc(OC)n1`: the outcome in experiment [1], in experiment [2], in experiment [3], in experiment [4] and in experiment [5] was inactive.

For the compound `ClC1=C(Cl)[C@]2(Cl)[C@H]3[C@H]([C@H]4C=C[C@H]3C4)[C@@]1(Cl)C2(Cl)Cl`, the AC50 in experiment [1] is 7.53 µM (active); in experiment [2] it was 36.3 µM (active); in experiment [3], 20 µM (active); in experiment [4], 24.4 µM (active); in experiment [5], 3.97 µM (active).

Take `Oc1ccc(-c2ccccc2)cc1`: the result in experiment [2], in experiment [3], in experiment [4] and in experiment [5] was inactive.

In the case of `CCSC(C)CC1CC(=O)C(C(CC)=NOC/C=C/Cl)=C(O)C1` (centres undefined), the result in experiment [1], in experiment [2], in experiment [3], in experiment [4] and in experiment [5] was inactive.

Turning to `O=[N+]([O-])c1ccc2c3c(cccc13)CC2`, the result in experiment [1], in experiment [2], in experiment [4] and in experiment [5] was inactive. The AC50 in experiment [3] was 20 µM (active).

Regarding `CC(=O)C(Cl)C(=O)N(C)C` (centres undefined), the AC50 is 20 µM (active) in experiment [1], 25 µM (active) in experiment [2] and 27.9 µM (active) in experiment [3]. Besides, the result in experiment [4] and in experiment [5] was inactive.

With `C(=NC1CCCCC1)=NC1CCCCC1`, the AC50 was 1.82 µM (active) in experiment [1]; 5.75 µM (active) in experiment [2]; 9.07 µM (active) in experiment [3]; 6.39 µM (active) in experiment [4]; 11.8 µM (active) in experiment [5].

Turning to `COP(=S)(OC)Oc1ccc(S(=O)(=O)N(C)C)cc1`, the AC50 in experiment [1] was 9.48 µM (active). In addition, the result in experiment [2], in experiment [3], in experiment [4] and in experiment [5] was inactive.

On to `O=C(O)C(F)(F)C(F)(F)C(F)(F)C(F)(F)C(F)(F)C(F)(F)F`, for which the outcome in experiment [1], in experiment [2], in experiment [3], in experiment [4] and in experiment [5] was inactive.

Turning to `CC(C)CCCCCCOC(=O)c1ccccc1C(=O)OCCCCCCC(C)C`, the result in experiment [1], in experiment [2], in experiment [3], in experiment [4] and in experiment [5] was inactive.

Regarding `Nc1ccc(-c2ccc(N)c(Cl)c2)cc1Cl`, the AC50 is 6.09 µM (active) in experiment [1], 20 µM (active) in experiment [2], 12.8 µM (active) in experiment [4] and 20 µM (active) in experiment [5]. Further, the outcome in experiment [3] was inactive.

In the case of `NC(=S)Nc1ccccc1`, the outcome in experiment [1], in experiment [2], in experiment [3], in experiment [4] and in experiment [5] was inactive.

Regarding `CC(C)c1ccc(CO)cc1`, the result in experiment [1], in experiment [2], in experiment [3], in experiment [4] and in experiment [5] was inactive.

For the compound `CCOP(=S)(OCC)SCCS(=O)(=O)CC`, the result in experiment [1], in experiment [2], in experiment [3], in experiment [4] and in experiment [5] was inactive.

As to `O=C(O)CCC(F)(C(F)(F)F)C(F)(F)F`, the outcome in experiment [1], in experiment [2], in experiment [3], in experiment [4] and in experiment [5] was inactive.

On to `COC[C@H](C)N(C(=O)CCl)c1c(C)csc1C`, for which the result in experiment [1], in experiment [2], in experiment [3], in experiment [4] and in experiment [5] was inactive.

Turning to `CCNc1nc(NC(C)(C)C)nc(SC)n1`, the AC50 in experiment [1] is 26.7 µM (active); in experiment [5], 20 µM (active). Also, the result in experiment [2], in experiment [3] and in experiment [4] was inactive.

Take `CCCCC(CC)CO[N+](=O)[O-]` (centres undefined): the outcome in experiment [1], in experiment [2], in experiment [3], in experiment [4] and in experiment [5] was inactive.

Take `CCCCCCCCC(=O)NCc1ccc(O)c(OC)c1`: the result in experiment [1], in experiment [2], in experiment [3], in experiment [4] and in experiment [5] was inactive.

Take `Nc1ncc([N+](=O)[O-])s1`: the result in experiment [1], in experiment [2], in experiment [3], in experiment [4] and in experiment [5] was inactive.

For `O=Cc1cccc(Oc2ccccc2)c1`, the result in experiment [1], in experiment [2], in experiment [4] and in experiment [5] was inactive. Further, the AC50 in experiment [3] was 5.07 µM (active).

For the compound `COP(=S)(OC)Oc1c(Cl)cc(C)cc1Cl`, the AC50 in experiment [1] was 22.9 µM (active); in experiment [4], 10.7 µM (active). The result in experiment [2], in experiment [3] and in experiment [5] was inactive.

With `OCc1ccco1`, the AC50 in experiment [1] is 26.1 µM (active); in experiment [2], 26.7 µM (active). For the same compound, the outcome in experiment [3], in experiment [4] and in experiment [5] was inactive.

What is called AC50 is the concentration giving half of the maximal activity seen.
